Reference: PubChem BioAssay (NCATS)
Results filed as inconclusive are left out. Activity calls are given as the source filed them. Unless noted, the call rests on the fitted dose curve; in most records, active means well fitted curve in the direction sought with a large enough effect; inconclusive means small, poorly fitted or top-dose-only effect, or another doubt; inactive means no such curve, though single readings can be large; an effect the other way counts as inactive or inconclusive.

How the values were obtained:
[1] = molecular target: Lysosomal acid glucosylceramidase (Homo sapiens) (UniProt P04062); test: Glucocerebrosidase-p2 (AID 348; in the data active means potency below about 10 µM; further: potency means the concentration at half of the fitted maximal effect); settings: purified GBA, blue fluorogenic substrate, 40 min
Lysosomal acid glucosylceramidase (Homo sapiens), sequence (P04062 whole entry, looked up): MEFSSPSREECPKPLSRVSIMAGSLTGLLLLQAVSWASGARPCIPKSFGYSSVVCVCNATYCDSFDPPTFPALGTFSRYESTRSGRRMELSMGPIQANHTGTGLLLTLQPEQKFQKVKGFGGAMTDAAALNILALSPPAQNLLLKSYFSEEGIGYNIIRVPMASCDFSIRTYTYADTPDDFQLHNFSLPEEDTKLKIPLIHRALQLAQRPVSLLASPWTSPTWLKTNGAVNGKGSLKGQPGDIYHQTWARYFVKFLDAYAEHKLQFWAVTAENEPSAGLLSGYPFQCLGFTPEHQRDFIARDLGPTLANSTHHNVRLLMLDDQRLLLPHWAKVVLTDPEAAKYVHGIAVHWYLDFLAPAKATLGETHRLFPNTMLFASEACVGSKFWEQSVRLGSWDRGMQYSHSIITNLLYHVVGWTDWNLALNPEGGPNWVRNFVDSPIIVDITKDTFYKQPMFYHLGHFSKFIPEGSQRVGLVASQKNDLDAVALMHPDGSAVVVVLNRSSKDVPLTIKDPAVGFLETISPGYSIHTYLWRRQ
Outline: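 Normal human glucocerebrosidase (0.2 nM) with blue fluorogenic substrate (80 uM final) in citrate/phosphate pH 5.9 with 10mM sodium taurocholate, 0.01% tween-20; 40 min RT, NaOH/glycine stop; fluorescence Ex 365/Em 440; AC50 from a titration from 0.6 nM upwards.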

[2] = AP1 Signaling Pathway (AID 357; active means well fitted curve in either direction with a large enough effect, not every such curve was filed as active;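 further: ME-180 reporter cells stimulated with EGF at its EC50 level; on the % scale 0 is the no-effect control and ±100 the full control effect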); settings: ME-180 AP-1-bla reporter, EGF-induced, beta-lactamase ratio, 5 h; at 7.69 µM (top of the series) unless noted
Outline: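 Titration-series screen for positive or negative modulators of EC50 EGF-induced signaling in ME-180 cells carrying an AP-1-driven beta-lactamase reporter. After 5 hours at 37 degrees Celsius, CCF4 460nm/530nm emission ratio gave %Activity; AC50 values derived.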

[3] = molecular target: Cytochrome P450 1A2 (Homo sapiens) (UniProt P05177); test: p450-cyp1a2 (AID 410; calls by dose curve; further: potency means the concentration at half of the fitted maximal effect;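 on activity change, negative = inhibition: -100% = full effect of reference inhibitor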); settings: recombinant CYP1A2, luciferin-ME demethylation, luminescence; series mostly up to 57 µM
Cytochrome P450 1A2 (Homo sapiens), sequence (P05177 whole entry, looked up): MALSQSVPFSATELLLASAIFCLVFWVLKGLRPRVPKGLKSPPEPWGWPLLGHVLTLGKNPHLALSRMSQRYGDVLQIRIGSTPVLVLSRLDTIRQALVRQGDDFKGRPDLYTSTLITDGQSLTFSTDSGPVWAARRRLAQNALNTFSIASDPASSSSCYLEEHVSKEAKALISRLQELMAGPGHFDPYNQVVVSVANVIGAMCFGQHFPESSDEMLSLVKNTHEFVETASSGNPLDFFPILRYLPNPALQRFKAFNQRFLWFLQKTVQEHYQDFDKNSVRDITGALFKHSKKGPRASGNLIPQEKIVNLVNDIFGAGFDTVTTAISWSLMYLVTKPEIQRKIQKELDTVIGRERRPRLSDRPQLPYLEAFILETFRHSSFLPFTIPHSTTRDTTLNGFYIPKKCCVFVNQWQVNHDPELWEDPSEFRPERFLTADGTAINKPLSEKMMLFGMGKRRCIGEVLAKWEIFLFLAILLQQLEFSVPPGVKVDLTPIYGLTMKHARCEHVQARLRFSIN
Outline: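 Luminescent demethylation readout: Luciferin-ME (100uM, equal to Km) turned over by 20nM CYP1A2 for 60 min at room temperature after NADPH regeneration addition, following 10 min compound preincubation. Normalization used 57 uM furafylline as full inhibition.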

[4] = NFAT Signaling Pathway (AID 444; active means well fitted curve in either direction with a large enough effect, not every such curve was filed as active;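 further: carbachol stimulus at about its EC50 of 1 µM final; on the % scale 0 is the no-effect control and ±100 the full control effect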); settings: Jurkat NFAT-bla M1, carbachol, beta-lactamase ratio, 5 h; at 7.69 µM (top of the series) unless noted
Outline: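 Jurkat cells with NFAT-driven β-lactamase reporter and co-expressed M1 receptor, stimulated with carbachol (final 1 uM, ~EC50), compound titration, 5 h at 37 °C. CCF4 loaded 1 h at RT; 460/530 nm ratio gave %activity and AC50.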

[5] = Stat Signaling Pathway (AID 446; active means well fitted curve in either direction with a large enough effect, not every such curve was filed as active;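 further: ME-180 cervical cancer cells given 40 pM IL-6 alongside compound; SIE-controlled beta-lactamase reporter measured as 460/530 nm FRET emission ratio; on the % scale 0 is the no-effect control and ±100 the full control effect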); settings: ME-180 SIE beta-lactamase reporter, IL-6 stimulated, 5 h; at 7.69 µM (top of the series) unless noted
Outline: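 Normalization used AC90 stimulation (300 pM IL-6) and AC90 inhibition (125 nM pan-JAK inhibitor at 40 pM IL-6). The underlying signal is SIE-driven beta-lactamase in ME-180 cells after 5 h IL-6 exposure with compound.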

[6] = molecular target: Glucocorticoid receptor (Homo sapiens) (UniProt P04150); test: GR-GFP Redistribution (AID 450;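 active means compounds whose dose series gives a full or clear partial fitted curve of increased nuclear translocation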; further: potency means the concentration at half of the fitted maximal effect); settings: U2OS GR-GFP nuclear translocation, laser cytometry, 2 h
Glucocorticoid receptor (Homo sapiens), sequence (P04150 whole entry, looked up, the tested form may be a part): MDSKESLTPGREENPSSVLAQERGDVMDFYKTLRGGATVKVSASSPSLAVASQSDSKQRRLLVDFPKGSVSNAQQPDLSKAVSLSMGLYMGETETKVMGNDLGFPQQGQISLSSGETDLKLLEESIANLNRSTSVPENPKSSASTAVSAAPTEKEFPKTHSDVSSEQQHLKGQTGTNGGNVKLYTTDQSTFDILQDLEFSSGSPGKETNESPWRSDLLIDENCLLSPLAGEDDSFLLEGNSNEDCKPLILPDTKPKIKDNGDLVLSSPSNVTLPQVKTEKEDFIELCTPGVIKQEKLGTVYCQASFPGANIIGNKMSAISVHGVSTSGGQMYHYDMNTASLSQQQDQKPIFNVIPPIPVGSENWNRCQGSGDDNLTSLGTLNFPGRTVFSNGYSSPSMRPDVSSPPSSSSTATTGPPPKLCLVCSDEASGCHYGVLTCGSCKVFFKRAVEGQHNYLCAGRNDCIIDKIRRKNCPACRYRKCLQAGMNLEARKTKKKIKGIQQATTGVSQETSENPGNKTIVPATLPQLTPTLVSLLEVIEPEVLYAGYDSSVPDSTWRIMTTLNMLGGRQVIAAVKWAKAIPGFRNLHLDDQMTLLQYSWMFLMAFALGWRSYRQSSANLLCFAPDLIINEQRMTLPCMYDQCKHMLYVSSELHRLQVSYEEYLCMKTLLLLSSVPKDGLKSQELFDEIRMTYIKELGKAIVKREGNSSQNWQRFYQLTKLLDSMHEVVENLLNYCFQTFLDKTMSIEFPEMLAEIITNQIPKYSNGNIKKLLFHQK

[7] = molecular target: Glucocorticoid receptor (Homo sapiens) (UniProt P04150); test: GR-EFC Redistribution (AID 451; calls by dose curve; further: potency means the concentration at half of the fitted maximal effect); settings: CHO-K1 GR-EFC translocation, beta-gal luminescence, 2 h
Outline: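 CHO-K1 cells expressing nuclear EA and GR-ED fragments of b-gal; compounds titrated up to 46 uM final, 2 h at 37 C. GR nuclear translocation read as complemented b-gal luminescence after 1 h RT detection.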

[8] = molecular target: Mitogen-activated protein kinase 10 (Mus musculus) (UniProt Q61831); test: JNK3 AlphaScreen Assay (AID 530; active means well fitted curve in either direction with a large enough effect, not every such curve was filed as active;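 further: kinase came from lysate of stimulated human HepG2 cells; signal reports phosphorylation of biotinylated GST-cJun 1-79 at Ser73 with 10 µM ATP; on the % scale 0 is the no-effect control and ±100 the full control effect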); settings: JNK3 lysate, c-Jun phosphorylation; series mostly up to 57.1 µM
Outline: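 Activity was read by AlphaScreen after JNK3-containing HepG2 lysate (cytokine pre-activated) phosphorylated biotinylated GST-cJun with 10 uM ATP at room temperature. Phospho-Ser73 cJun antibody with Protein-A acceptor beads provided detection.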

[9] = molecular target: Cytochrome P450 2C9 (Homo sapiens) (UniProt P11712); test: qHTS Assay for Inhibitors and Substrates of Cytochrome P450 2C9 (AID 883); settings: recombinant CYP2C9, luciferin-H luminescence, 60 min; series mostly up to 57.1 µM; further: nearly all actives have a fitted effect of over 60% in size; further: potency means the concentration at half of the fitted maximal effect
Cytochrome P450 2C9 (Homo sapiens), sequence (P11712 whole entry, looked up): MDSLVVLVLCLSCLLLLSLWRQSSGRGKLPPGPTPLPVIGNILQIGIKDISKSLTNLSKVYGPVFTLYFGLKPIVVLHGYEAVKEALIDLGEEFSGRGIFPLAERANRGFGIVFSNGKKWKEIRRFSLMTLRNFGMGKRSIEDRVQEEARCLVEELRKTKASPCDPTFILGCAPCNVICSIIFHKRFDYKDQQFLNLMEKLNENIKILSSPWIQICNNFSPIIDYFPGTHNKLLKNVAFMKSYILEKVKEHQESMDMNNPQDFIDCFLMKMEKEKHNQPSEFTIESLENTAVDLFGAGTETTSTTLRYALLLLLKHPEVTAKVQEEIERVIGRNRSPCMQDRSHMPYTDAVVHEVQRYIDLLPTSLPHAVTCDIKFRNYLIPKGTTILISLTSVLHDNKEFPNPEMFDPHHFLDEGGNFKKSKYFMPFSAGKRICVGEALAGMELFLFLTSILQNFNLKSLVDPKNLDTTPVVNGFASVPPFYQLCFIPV
Outline: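 10nM CYP2C9 + 100uM Luciferin-H (=KM), 25mM KPO4; cpd 10 min 37C; NADPH regen, 60 min 37C; stop/detect with P450 Glo-Buffer 20 min; luminescence. Norm. to 57uM sulphaphenazole as full inhibition.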

[10] = molecular target: Cytochrome P450 3A4 (Homo sapiens) (UniProt P08684); test: qHTS Assay for Inhibitors and Substrates of Cytochrome P450 3A4 (AID 884); settings: recombinant CYP3A4, Luciferin-PPXE luminescence; series mostly up to 57.1 µM; further: potency means the concentration at half of the fitted maximal effect; nearly all actives have a fitted effect of over 50% in size
Cytochrome P450 3A4 (Homo sapiens), sequence (P08684 whole entry, looked up): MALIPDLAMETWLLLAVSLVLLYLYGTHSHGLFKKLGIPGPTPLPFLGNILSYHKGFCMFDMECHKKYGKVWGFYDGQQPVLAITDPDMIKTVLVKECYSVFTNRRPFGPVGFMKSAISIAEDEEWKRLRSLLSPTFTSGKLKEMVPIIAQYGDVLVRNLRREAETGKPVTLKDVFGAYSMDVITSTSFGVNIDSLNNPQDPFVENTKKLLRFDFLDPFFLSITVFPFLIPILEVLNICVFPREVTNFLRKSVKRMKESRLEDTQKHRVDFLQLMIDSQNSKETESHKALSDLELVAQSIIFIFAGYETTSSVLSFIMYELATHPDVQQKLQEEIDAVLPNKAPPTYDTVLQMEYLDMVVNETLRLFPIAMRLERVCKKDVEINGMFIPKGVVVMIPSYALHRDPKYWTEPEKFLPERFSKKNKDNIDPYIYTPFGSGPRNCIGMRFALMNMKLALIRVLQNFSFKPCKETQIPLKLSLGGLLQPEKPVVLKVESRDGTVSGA
Outline: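 Luminescent readout of luciferin produced by CYP3A4 (20 nM) dealkylation of Luciferin-PPXE, 25 uM (its KM). NADPH-driven reaction ran 60 min at RT after 10 min compound preincubation; data scaled to 57 uM ketoconazole as 100% inhibition.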

[11] = molecular target: Cytochrome P450 3A4 (Homo sapiens) (UniProt P08684); test: qHTS Assay for Activators of Cytochrome P450 3A4 (AID 885); settings: recombinant CYP3A4, Luciferin-PPXE luminescence, 60 min; series mostly up to 57.1 µM; further: nearly all actives have a fitted effect of over 65% in size
Outline: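 Human CYP3A4 dealkylates Luciferin-PPXE to luciferin, which luciferase detection converts to light. Substrate was at its KM (25uM), buffer 200mM KPO4, reaction 60 min at RT.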

[12] = molecular target: Dual specificity protein kinase CLK4 (Homo sapiens) (UniProt Q9HAZ1); test: qHTS Assay for Inhibitors of CDC-like Kinase 4 (Kinase-Glo Assay) (AID 1770); settings: recombinant Clk4, Kinase-Glo ATP depletion luminescence; series mostly up to 66.7 µM; further: nearly all actives have a fitted effect of over 65% in size; further: potency means the concentration at half of the fitted maximal effect
Dual specificity protein kinase CLK4 (Homo sapiens), sequence (Q9HAZ1 whole entry, looked up): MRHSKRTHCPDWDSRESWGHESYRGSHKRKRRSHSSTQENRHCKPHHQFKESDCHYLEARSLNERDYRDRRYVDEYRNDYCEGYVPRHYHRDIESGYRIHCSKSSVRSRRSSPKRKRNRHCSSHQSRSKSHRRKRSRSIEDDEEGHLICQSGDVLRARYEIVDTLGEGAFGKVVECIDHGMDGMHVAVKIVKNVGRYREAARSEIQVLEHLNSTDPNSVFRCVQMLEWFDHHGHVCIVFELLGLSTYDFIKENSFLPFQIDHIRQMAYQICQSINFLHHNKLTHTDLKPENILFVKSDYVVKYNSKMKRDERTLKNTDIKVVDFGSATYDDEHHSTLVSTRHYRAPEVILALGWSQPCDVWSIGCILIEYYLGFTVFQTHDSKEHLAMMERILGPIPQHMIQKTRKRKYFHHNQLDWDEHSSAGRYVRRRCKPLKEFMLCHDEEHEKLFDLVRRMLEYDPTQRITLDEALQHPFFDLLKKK
Outline: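 Luminescent ATP-depletion read-out (Kinase-Glo) after 4.5 h room-temperature reaction of Clk4 (25 nM final) with RS peptide (100 uM) and ATP (1 uM), pH 7.5 Tris buffer with MgCl2 and DTT.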

[13] = molecular target: Dual specificity protein kinase CLK4 (Homo sapiens) (UniProt Q9HAZ1); test: qHTS Assay for Inhibitors of CDC-like Kinase 4 (ADP-Glo Assay) (AID 1771); settings: recombinant CLK4, ADP-Glo luminescence; series mostly up to 80 µM; further: nearly all actives have a fitted effect of over 70% in size; further: potency means the concentration at half of the fitted maximal effect
Outline: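 ADP production was read by ADP-Glo luminescence after residual ATP depletion, following 1 h room-temperature reaction of 25 nM Clk4, 1 uM ATP and 100 uM RS peptide with MgCl2, EGTA, DTT and Triton X-100.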

[14] = molecular target: Ubiquitin carboxyl-terminal hydrolase 1 (Homo sapiens) (UniProt O94782); test: Inhibitors of USP1/UAF1: Pilot qHTS (AID 504865); settings: purified USP1/UAF1, Ub-rhodamine cleavage fluorescence; series mostly up to 54.9 µM;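 further: rhodamine fluorescence freed from ubiquitin-rhodamine substrate followed over time; top concentration of the series differs between compounds; on the % scale 0 is the no-effect control and ±100 the full control effect; nearly all actives have a fitted effect of over 35% in size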
Ubiquitin carboxyl-terminal hydrolase 1 (Homo sapiens), sequence (O94782 whole entry, looked up): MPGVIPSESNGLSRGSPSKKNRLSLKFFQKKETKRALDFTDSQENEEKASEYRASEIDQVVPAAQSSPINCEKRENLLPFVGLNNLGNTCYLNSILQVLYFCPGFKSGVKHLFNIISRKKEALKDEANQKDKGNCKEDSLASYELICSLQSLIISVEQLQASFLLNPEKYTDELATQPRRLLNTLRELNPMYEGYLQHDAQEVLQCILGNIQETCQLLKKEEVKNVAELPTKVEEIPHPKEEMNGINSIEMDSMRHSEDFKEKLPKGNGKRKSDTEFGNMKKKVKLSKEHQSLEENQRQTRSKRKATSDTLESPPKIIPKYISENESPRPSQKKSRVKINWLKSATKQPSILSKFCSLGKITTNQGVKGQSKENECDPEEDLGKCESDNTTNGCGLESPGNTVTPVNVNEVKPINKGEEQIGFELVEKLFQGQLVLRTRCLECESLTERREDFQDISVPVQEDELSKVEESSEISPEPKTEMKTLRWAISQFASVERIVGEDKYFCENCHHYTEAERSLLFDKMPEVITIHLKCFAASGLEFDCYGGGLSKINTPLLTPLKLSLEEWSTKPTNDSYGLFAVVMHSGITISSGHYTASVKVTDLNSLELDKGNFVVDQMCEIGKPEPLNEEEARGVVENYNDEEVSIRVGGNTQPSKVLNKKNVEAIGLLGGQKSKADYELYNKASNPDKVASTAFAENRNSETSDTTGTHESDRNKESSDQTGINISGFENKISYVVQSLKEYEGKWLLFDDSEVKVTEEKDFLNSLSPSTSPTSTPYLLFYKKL
Outline: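 Deubiquitinase activity followed as kinetic rhodamine fluorescence release from 150 nM Ub-Rho. 1 nM USP1/UAF1 with compound, after 15 min room-temperature preincubation, in HEPES pH 7.8 buffer containing TCEP, EDTA, BSA and Tween-20.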

[15] = Primary qHTS for small molecule stabilizers of the endoplasmic reticulum resident proteome: Secreted ER Calcium Modulated Protein (SERCaMP) assay (AID 1508630); settings: SH-SY5Y GLuc-SERCaMP (Gaussia luciferase released on ER calcium loss) secretion, thapsigargin, luminescence; series mostly up to 38.4 µM; further: on the % scale 0 is the no-effect control and ±100 the full control effect
Outline: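 The SH-SY5Y reporter protocol was run at 3 concentrations up to 38.3 uM (primary) or 11 concentrations (follow-up): 16 h compound, 100 nM thapsigargin for 4 h, then extracellular luciferase luminescence.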

[16] = molecular target: 3',5'-cyclic-AMP phosphodiesterase 4B (Homo sapiens) (UniProt Q07343); test: qHTS Assay for Inhibitors of PDE-IV (AID 607; active means well fitted activation curve with a large enough effect in the main read-out, with a control signal flat, not every such curve was filed as active; further: % of control where 0% means no effect); settings: HEK293 ACTOne CNG channel cells, membrane potential fluorescence; series mostly up to 22.9 µM
3',5'-cyclic-AMP phosphodiesterase 4B (Homo sapiens), sequence (Q07343 whole entry, looked up): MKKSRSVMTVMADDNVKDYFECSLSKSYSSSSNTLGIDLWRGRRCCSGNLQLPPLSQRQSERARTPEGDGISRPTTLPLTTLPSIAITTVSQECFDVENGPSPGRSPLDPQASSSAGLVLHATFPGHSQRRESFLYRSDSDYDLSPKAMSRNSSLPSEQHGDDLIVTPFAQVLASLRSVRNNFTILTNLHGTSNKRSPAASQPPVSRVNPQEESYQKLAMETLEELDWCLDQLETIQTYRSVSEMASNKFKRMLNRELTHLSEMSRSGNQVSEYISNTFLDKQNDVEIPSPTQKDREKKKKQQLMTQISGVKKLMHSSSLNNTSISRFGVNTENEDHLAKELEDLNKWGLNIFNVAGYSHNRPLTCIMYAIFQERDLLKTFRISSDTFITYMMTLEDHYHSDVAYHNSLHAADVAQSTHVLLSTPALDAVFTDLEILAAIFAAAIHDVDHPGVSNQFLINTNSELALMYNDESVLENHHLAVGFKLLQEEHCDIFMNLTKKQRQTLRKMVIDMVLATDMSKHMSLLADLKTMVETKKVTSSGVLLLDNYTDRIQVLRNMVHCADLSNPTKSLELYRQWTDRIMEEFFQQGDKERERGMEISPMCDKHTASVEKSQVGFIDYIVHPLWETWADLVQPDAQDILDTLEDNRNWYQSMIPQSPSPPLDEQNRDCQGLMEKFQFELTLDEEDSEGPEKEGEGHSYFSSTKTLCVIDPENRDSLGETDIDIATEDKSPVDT
Outline: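 HEK293 ACTOne cells with CNG channel (1000/well), endogenous PDE4; membrane potential dye, compounds up to 22.9 uM final. Fluorescence Ex 535/Em 590; RO 20-1724 (100 uM final) as reference.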

[17] = molecular target: Cytochrome P450 2C19 (Homo sapiens) (UniProt P33261); test: qHTS Assay for Inhibitors and Substrates of Cytochrome P450 2C19 (AID 899); settings: recombinant CYP2C19, luciferin-H EGE luminescence; series mostly up to 57.1 µM; further: potency means the concentration at half of the fitted maximal effect; nearly all actives have a fitted effect of over 60% in size
Outline: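 Luminescent read-out of luciferin formed from Luciferin-H EGE (10uM, equal to KM). Enzyme 5nM in 50mM KPO4; compound added, 10 min at 37C, then NADPH regenerating system for 60 min at 37C. Full inhibition defined by 57uM ketoconazole.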

[18] = qHTS Assay for Identification of Small Molecule Agonists for Hypoxia Response Element Signaling Pathway (AID 914; active means well fitted activation curve with a large enough effect in the signal ratio, with a control signal flat, not every such curve was filed as active; the % refers to the signal ratio; further: potency means the concentration at half of the fitted maximal effect); settings: ME-180 (cervical carcinoma) HRE-bla reporter, beta-lactamase ratio, CoCl2, 17 h; activation: active compounds read high
Outline: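 AC50 values come from titration-series %Activity, taken as the 460/530nm ratio of CCF4 fluorescence (excitation 405nm). CellSensor HRE-bla ME-180 cells were treated 17 hours at 37 C with compound plus an EC50 level of CoCl2.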

[19] = molecular target: Dual specificity protein kinase CLK4 (Homo sapiens) (UniProt Q9HAZ1); test: qHTS Assay for Inhibitors of CDC-like Kinase 4 (ADP-FP Assay) (AID 1795); settings: Transcreener ADP fluorescence polarization; series mostly up to 50 µM;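 further: recombinant human CLK4 phosphorylating RS repeat peptide at 1 µM ATP; on the % scale 0 is the no-effect control and ±100 the full control effect; nearly all actives have a fitted effect of over 60% in size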
Outline: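 Kinase activity was measured as ADP production using Transcreener orange tracer (4 nM) and ADP antibody (1 ug/mL) fluorescence polarization, with ADP calculated from a calibration curve. The 1 h reaction contained 6.25 nM Clk4, 1 uM ATP and 100 uM RS peptide at pH 7.5 with Mg2+.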

CS(=O)(=O)Nc1cccc(-c2cncnc2NCc2ccccc2)c1
active: Potency [3] 25.1 µM | Potency [9] 0.398 µM | Potency [10] 0.631 µM
inactive: Potency [1] > 11.4 µM | activity change, negative = inhibition [2] -1.31% | activity change, negative = inhibition [4] 3.36% | activity, negative = inhibition [5] -2.08% | Potency [6] > 46 µM | Potency [7] > 46 µM | Potency [8] | Potency [11] | Potency [12] | Potency [13] | Potency [14] | outcome [15]

Cc1cnc(CNc2cc(-c3ccc(C(=O)N(C)C)cc3)ncn2)cn1
active: Potency [12] 12.6 µM | Potency [13] 14.1 µM
inactive: Potency [1] > 11.4 µM | activity change, negative = inhibition [2] 19.2% | Potency [3] | activity change, negative = inhibition [4] 15.2% | activity, negative = inhibition [5] 6.75% | Potency [6] > 46 µM | Potency [7] > 46 µM | Potency [8] | Potency [16] | Potency [14] | outcome [15]

CN(C)c1ccc(-c2cncnc2-n2ccnc2)cc1
active: Potency [3] 2.51 µM | Potency [10] 2.51 µM | Potency [17] 3.98 µM | Potency [12] 14.1 µM | Potency [13] 25.1 µM
inactive: Potency [1] > 11.4 µM | activity change, negative = inhibition [2] -3.44% | activity change, negative = inhibition [4] 4.48% | activity, negative = inhibition [5] 10.2% | Potency [6] > 46 µM | Potency [7] > 46 µM | Potency [8] | Potency [16] | Potency [11] | Potency [14] | outcome [15]

CCNc1ncc2nc(-c3cccs3)c(=O)n(CCc3ccccc3)c2n1
inactive: Potency [6] > 9.22 µM | Potency [7] > 46 µM | Potency [8] | Potency [11] | Potency [12] | Potency [13] | Potency [19] | Potency [14] | outcome [15]
active: Potency [3] 10 µM | Potency [18] 1 µM

CN(C)c1nc(-c2cccnc2)nc2ccccc12
inactive: Potency [1] > 11.4 µM | activity change, negative = inhibition [2] 12.7% | activity change, negative = inhibition [4] -1.56% | activity, negative = inhibition [5] -4.72% | Potency [6] > 46 µM | Potency [7] > 46 µM | Potency [8] | Potency [16] | activity change, negative = inhibition [9] 81% [at 2.29 µM] | Potency [11] | Potency [14] | outcome [15]
active: Potency [3] 0.126 µM | Potency [10] 7.94 µM | Potency [12] 28.2 µM | Potency [13] 25.1 µM

Cc1cnc(CNc2ncncc2-c2ccoc2)cn1
active: Potency [3] 12.6 µM | Potency [10] 2 µM
inactive: Potency [1] > 11.4 µM | activity change, negative = inhibition [2] 0.489% | activity change, negative = inhibition [4] -1.22% | activity, negative = inhibition [5] 3.39% | Potency [6] > 46 µM | Potency [7] > 46 µM | Potency [8] | Potency [16] | Potency [11] | Potency [12] | Potency [13] | Potency [14] | outcome [15]

CCNc1ncc2nc(-c3ccc(OC)cc3)c(=O)n(Cc3cccs3)c2n1
inactive: activity change, negative = inhibition [4] 2.94% | Potency [6] > 9.22 µM | Potency [7] > 46 µM | Potency [8] | Potency [11] | Potency [12] | Potency [13] | Potency [19] | Potency [14] | outcome [15]
active: Potency [3] 0.631 µM | Potency [18] 3.16 µM

c1cncc(-c2ccc3ncnc(NCCN4CCOCC4)c3c2)c1
active: Potency [3] 1 µM | Potency [12] 15.8 µM | Potency [13] 17.8 µM
inactive: Potency [1] > 11.4 µM | activity change, negative = inhibition [2] -1.94% | activity change, negative = inhibition [4] 26% | activity, negative = inhibition [5] 2.95% | Potency [6] > 46 µM | Potency [7] > 46 µM | Potency [8] | Potency [16] | Potency [11] | Potency [14] | outcome [15]

CN(C)c1ncc2nc(-c3cc(F)cc(F)c3)c(=O)n(Cc3ccc(F)cc3)c2n1
active: Potency [18] 3.16 µM
inactive: Potency [3] | Potency [6] > 46 µM | Potency [7] > 46 µM | Potency [8] | Potency [16] | Potency [9] | Potency [11] | Potency [12] | Potency [13] | Potency [19] | Potency [14] | outcome [15]

COc1ccc2[nH]cc(CCNc3cc(-c4ccc(C(=O)N(C)C)cc4)ncn3)c2c1
active: Potency [3] 20 µM | Potency [10] 6.31 µM | Potency [12] 10 µM | Potency [13] 10 µM
inactive: Potency [1] > 11.4 µM | activity change, negative = inhibition [2] -10.4% | activity change, negative = inhibition [4] 0.0562% | activity, negative = inhibition [5] -10.6% | Potency [6] > 46 µM | Potency [7] > 46 µM | Potency [8] | Potency [16] | Potency [11] | Potency [14] | outcome [15]

CN1CCN(c2ncncc2-c2cccnc2)CC1
active: Potency [3] 25.1 µM
inactive: Potency [1] > 11.4 µM | activity change, negative = inhibition [2] 2.82% | activity change, negative = inhibition [4] -6.42% | activity, negative = inhibition [5] -20.2% | Potency [6] > 46 µM | Potency [7] > 46 µM | Potency [8] | Potency [16] | Potency [11] | Potency [12] | Potency [13] | Potency [14] | outcome [15]
